Reference: the supplement of paper PMC6555819

Columns and labels:
Assay in all cases: PBM binding z-score (relative to random genomic background probes); higher = stronger binding; sequences stand for … in GC…GCGATTGACAGCGTAGAATGAAGG
[1] = test system: PPARg:RXRa DBDmut IVT, anti-RXR (DBD mutation: RXRa K156A/R161A, NR concentration 270 nM, RXRa partner concentration 90 nM)
Summary of the method: (§1)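 Custom Agilent 4×180K protein-binding microarrays carried double-stranded probes. Their 34-nt variable regions held direct-repeat seeds, single-nucleotide variants, half-site ablations and random human genomic background sequences. Arrays were incubated 1 h with ligand-free nuclear receptor dimers in PBS pH 7.4, 2% milk, 0.02% Triton X-100, 1 mM DTT, 0.2 mg/mL BSA and 0.4 mg/ml salmon testes DNA. Antibodies against each partner (one per run) detected binding, and scanned fluorescence was regression-normalized. Binding z-scores use random background probes as reference.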

[2] = test system: PPARg:RXRa IVT, anti-PPARg (NR concentration 270 nM, RXRa partner concentration 90 nM)
Summary of the method: as §1

[3] = test system: PPARg DBDmut:RXRa IVT, anti-PPARg (DBD mutation: PPARg1 K132A/R137A, NR concentration 270 nM, RXRa partner concentration 90 nM)
Summary of the method: as §1

[4] = test system: PPARg DBDmut IVT, anti-PPARg (DBD mutation: PPARg1 K132A/R137A, NR concentration 270 nM)
Summary of the method: as §1

[5] = test system: PPARg homodimer (NR concentration 180 nM)
Summary of the method: as §1

[6] = test system: PXR:RXRa (NR concentration 270 nM, RXRa partner concentration 90 nM)
Summary of the method: as §1

[7] = test system: PXR homodimer (NR concentration 270 nM)
Summary of the method: as §1

[8] = test system: RARa:RXR (NR concentration 270 nM, RXRa partner concentration 90 nM)
Summary of the method: as §1

[9] = test system: RARa homodimer (NR concentration 270 nM)
Summary of the method: as §1

[10] = test system: RARb:RXRa (NR concentration 270 nM, RXRa partner concentration 90 nM)
Summary of the method: as §1

Sequence	PBM binding z-score [1]	PBM binding z-score [2]	PBM binding z-score [3]	PBM binding z-score [4]	PBM binding z-score [5]	PBM binding z-score [6]	PBM binding z-score [7]	PBM binding z-score [8]	PBM binding z-score [9]	PBM binding z-score [10]
TGACTGAGGTTATAAGATCAGGGAACGTTGCAAA	-0.568	0.535	-0.045	-0.27	0.479	0.649	-0.0741	1.25	-0.694	1.15
TGTCAAAGTACAAAGGTAACGTAAGTATCCACAC	-0.385	2.33	1.2	1.03	0.0149	0.587	-0.194	1.04	0.713	1.67
CATACAGGGTCAGCTAGGCCAGCGTAGGGACGGC	1.15	2.23	0.338	0.666	1.25	2.09	0.247	2.95	0.0243	4.03
CCTCGGAGGACAACAGGAGGTCAGAGTTGCCAGA	-0.0815	0.313	-0.9	-1.99	2.15	2.36	1.11	2.64	0.759	2.83
AGAACGAGGGCACGCTGAGTTGATAGCTGAGTAG	4.41	3.75	0.643	0.101	0.829	1.57	0.136	1	-0.945	2.57
AGAATGAGGTTACCAAAGATCAGGGAGACGCTTG	3.87	3.22	1.19	0.476	0.567	1.53	0.0174	1.99	0.112	2.15
AGAATGAGGTTAAGATCAGGTAAACAGAATACAT	2.37	2.93	1.7	0.933	0.782	1.52	0.259	2.3	0.662	1.98
TCGAGTAGGTTACCAATGGGGCATTGAGCTTTCT	3.4	2.69	-0.293	-0.233	-0.0976	0.039	-0.707	0.00376	-0.988	0.917
CATAGCAGGCCAATCTGGGTCACTCAAGGCTTGA	4.39	5.66	-0.292	-0.125	0.261	1.03	-0.436	1.25	-0.301	1.65
TCGAATAGGTTACCAATGGGGCATTCAGCTTTCT	2.41	1.12	0.24	-0.411	0.402	0.725	0.0437	0.908	0.281	1.57
TCTGGTAGATCAAGCAGGTTAAGAAAGCCTGAGT	1.17	-0.178	-0.408	-0.683	-0.462	0.159	0.156	0.213	-0.519	-0.0969
GCAGACAGGTGACACGCAGGTAACTCAGGGTGGC	0.596	1.21	-0.103	-0.383	-0.125	-0.218	-0.476	0.24	-0.572	0.684
TAGCCTAGGTCATGGGCCAGTATTCCACGCGAAC	1.55	3.11	0.483	-0.959	1.79	1.75	-0.956	2.95	-0.638	3.78
GCTGCTAGGTCAACTGATGATCAGCTAAAGCTCG	4.79	4.29	-0.231	0.333	1.28	1.34	-0.82	2.48	-0.292	4.25
TGTTGTAGATCAGCAGGTTAAGAAAGCTGGCCAA	-1.12	-0.254	-0.00533	-1.02	-0.701	-0.454	-0.604	-0.71	-0.587	-0.157
TCTATTAGTTGAAGGGCAACCAACGAGTCCGTTT	2.05	0.417	0.246	1.16	0.593	0.786	0.837	0.718	1.55	1.46
ATATGTAGGTTATCGTGTCATTCAGTTTGCGCAT	7.74	7.44	2.49	2.15	1.76	1.17	0.812	1.16	0.933	1.32
CCGACTGGGGCAAGGTTAGCATAACGCACAGCCA	2.73	2.99	-1.11	-0.288	0.409	-0.179	-0.316	-0.0446	-0.606	1.22
GCTCGGAGGACAAGGTGAGAGCTTTGTCCGTAGA	-0.575	0.359	-0.51	-0.882	-0.374	-0.472	-0.908	-0.166	-1.13	1.52

Sequence	PBM binding z-score [1]	PBM binding z-score [2]	PBM binding z-score [3]	PBM binding z-score [4]	PBM binding z-score [5]	PBM binding z-score [6]	PBM binding z-score [7]	PBM binding z-score [8]	PBM binding z-score [9]	PBM binding z-score [10]
TGTCAAAGTTCAAAGGTACCGTAAGTATCCACAC	0.615	4.3	1.2	0.655	1.97	5.17	3.76	4.94	0.937	4.89
ACTAGCAGGCCAAGTTTGGGTGACTCAAACAAAG	0.661	0.765	-1.13	-1.09	-0.815	-0.475	-0.715	-0.198	-0.374	0.418
ATATGTAGGTTTAGGGTCATTCAGGTTGGTTCGC	2.89	3.81	1.35	1.25	2.95	5.07	4.08	4.48	2.17	2.79
GCAGACAGGCGAAACGCAGGTAACTCAGGGTGGC	-0.782	-0.814	-1.19	-1.5	-0.436	-0.82	-0.795	-0.316	-1.37	-0.55
TCTAGTAGTTGATTAGGGCAACCGAAACAGCGGA	1.59	1.34	-0.69	0.23	-0.0887	0.0313	-0.395	0.285	-0.475	0.581
AATACAGGGTCACTAGGCCTGAGTAGGTACGAAT	2.96	4.76	1.25	1.34	2.04	2.85	0.251	3.86	0.431	4.06
GCTAGCAGGCCATATGGGTCACTCAATGACGGGC	1.57	2.68	-0.447	-0.866	-0.0235	0.585	-0.337	1	-0.311	1.62
TCTTGTAGATCAACAGGAGGTTAAGCAAGATCGA	1.61	0.884	0.4	0.795	-0.0893	0.934	0.136	1.22	-0.27	0.659
ATCTCTAGGTAACAAGTGCAGTGAAAGAGAGGAC	2.78	2.62	1.24	0.573	0.521	0.133	0.353	0.0235	0.451	0.586
ATCTCTAAGTAAGACTCAGTTCAGTGAAGAACGC	0.103	0.218	0.885	1.04	0.659	0.518	1.83	0.541	1.22	0.15
AGTCAAAGTTCAGGACGAGGTAACGTCAAGCACG	-0.313	1.89	0.047	-0.603	3.18	3.06	1.42	3.01	1.63	4.25
ATCTCCAGGTAAAAGTTCAGTGAATCCCGAGGAT	0.0885	2.31	1.68	1.01	1.84	2.4	1.88	2.14	1.07	2.6
CCGACTGGGTCAGAAAGGTTACCATACCATCCGG	3.31	3.92	0.245	-0.526	2.08	2.48	0.43	3.17	0.179	3.15
TGCATGAGGTTATAAGATCAGGGAACGTTGCAAA	-0.354	0.643	0.656	0.178	0.466	0.667	-0.0693	1.48	0.252	1.4
TCATATAGGTATATGCTAGGTGAAAGTCCGATCT	2.4	1.07	0.908	1.63	0.436	0.612	0.215	0.893	0.379	0.145
CCTACTGGGCCAGGGTCATTGATCAGTCAAAGCA	1.49	3.62	-1.03	-0.896	0.994	3.06	0.381	3.61	-0.641	2.51
TCATATAGGTAAATGCTATGTGAAAGTCCGATCT	3.59	2.05	1.25	1.39	0.542	0.621	-0.0684	0.813	1.29	0.304
CATACAGGGTCAGCTAGGCCAGACTAGGGACGGC	1.3	2.37	0.631	0.373	0.901	2.01	0.149	2.36	0.259	3.94
ACTTACGGGTCAACGAGGTAATAGCACGCGTATA	3.55	4.22	1.27	1.43	2.86	3.81	0.484	4.62	0.585	4.15
